Assay outcomes deposited in PubChem by several laboratories.
This is a sample that favours compounds with a hit; in the whole collection about 2.8% have one here.
TRPM1 prom inh: MITF TRPM1 promoter inhibition in SK-MEL-5 cells; SK-MEL-5 TRPM1 promoter luciferase, 24 h; inhibition, % at 12.5 µM; actives 0.83% (n = 330,000);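 active = mean inhibition across replicates of 60% or more, whatever share of single replicates reaches that level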
Peg3 promoter: Peg3 promoter activity inhibition. HeLa PEG-Prom luciferase reporter, luminescence, overnight. inhibition, % at 20 µM. actives 1.7% (n = 360,000);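 active = inhibition of at least 50% at 20 µM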
HIF-2a block: blocks HIF-2a reporter activity. 786-0 RCC cells HIF-2a reporter, luciferase luminescence, overnight. inhibition, % at 18.8 µM. actives 0.72% (n = 360,000);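 active = inhibition of the luminescence signal of 40% or more relative to plate controls, in a single-dose primary screen at 18.75 µM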
KKLEB tox: reduces viability of KKLEB cystic fibrosis airway cells; KKLEB CF airway cells viability, ATPlite luminescence, overnight; active compounds read low; cells stimulated with P. aeruginosa culture filtrate; activity change (cytotoxicity), % at 5 µM; actives 0.36% (n = 360,000); AID 602141;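 active = corrected activity change at or below -50% at 5 µM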
Beta2AR agonist: human beta-2 adrenergic receptor agonism by FAP | actives 0.43% (n = 340,000) | response, % (test concentration not listed) | AID 504454 | Am2.2-beta2AR cells, FAP receptor internalization, flow cytometry;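 active = response above a set limit, near 3 SD of response in nonfluorescent compounds, cut at about 42% in these data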
Target sequence (P07550 whole entry, looked up): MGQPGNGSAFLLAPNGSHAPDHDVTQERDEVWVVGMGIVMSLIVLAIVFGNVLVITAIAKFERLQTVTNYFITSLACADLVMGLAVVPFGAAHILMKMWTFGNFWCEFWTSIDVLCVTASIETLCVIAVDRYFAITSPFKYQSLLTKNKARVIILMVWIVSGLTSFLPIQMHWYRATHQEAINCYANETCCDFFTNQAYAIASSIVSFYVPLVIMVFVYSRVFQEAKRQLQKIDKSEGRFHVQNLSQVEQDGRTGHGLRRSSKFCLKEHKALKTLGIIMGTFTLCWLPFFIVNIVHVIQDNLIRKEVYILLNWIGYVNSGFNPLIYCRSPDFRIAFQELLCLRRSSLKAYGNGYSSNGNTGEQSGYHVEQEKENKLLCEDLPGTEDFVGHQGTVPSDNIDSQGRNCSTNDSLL
CF NFkB block: blocks PAF-induced NF-kB reporter in cystic fibrosis cells. KKLEB NF-kB-GFP reporter, GFP fluorescence overnight. inhibition, % at 5 µM. actives 0.86% (n = 360,000). AID 588850;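 active = at least 50% inhibition at 5 µM, scaled per plate between neutral and stimulator controls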;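 note: PAF is a Pseudomonas aeruginosa culture filtrate used as stimulus; plate controls were PAF-stimulated DMSO wells for no effect and unstimulated DMSO wells for full effect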
Mdm2-MdmX confirm: confirmation of inhibitors of human Mdm2/MdmX interaction, set 2; AID 504601; SaOS-2 split-luciferase Mdm2/MdmX complementation, luminescence; shares compounds with HIF-2a block; inhibition, % at 8 µM; actives 99% (n = 740);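 active = mean inhibition of the luminescence signal across two replicates at or above 26 percent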
HIF-2a inh conf: HIF-2a inhibition, single concentration confirmation | AID 651580 | inhibition, % at 18.8 µM | 786-0 RCC cells, HIF-2a luciferase reporter luminescence, overnight | shares compounds with HIF-2a block | actives 56% (n = 1,800);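 active = mean inhibition across four replicates of at least 40 percent at the single tested concentration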
HIF-1a cs: counter-screen for HIF-2a inhibitors: HIF-1a inhibition in MiaPaCa-2 cells. AID 651589. actives 72% (n = 1,800). shares compounds with HIF-2a block. inhibition, % at 18.8 µM. MiaPaCa-2 HIF-1a luciferase reporter, desferoxamine, overnight;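 active = mean inhibition of the reporter signal across four replicates at the single tested dose of 50% or more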
Numbers without * were called inactive; · = no result given.

SMILES | TRPM1 prom inh | Peg3 promoter | HIF-2a block | KKLEB tox | Beta2AR agonist | CF NFkB block | HIF-2a inh conf | HIF-1a cs | others
CC(C)Cn1cnc2c(c(-c3ccccc3)c(-c3ccccc3)n2Cc2ccco2)c1=N | 17 | 104* | 58* | -15 | 29 | 13 | 16 | 102*
COc1ccc(-c2cc(C(=O)O)c3ccccc3n2)c(OC)c1 | 6 | 8 | 20 | 7 | 11 | -7 | · | ·
COc1cc(C2CC(c3cccs3)=NN2C(=O)CCl)ccc1OC(F)F (stereo not drawn) | 65* | 109* | 38 | -88* | -522 | 104* | · | · | Mdm2-MdmX confirm=103*
CN1CCN(CC(=O)N2CCn3c4c(c5cc(C6CCCCC6)ccc53)CCCC42)CC1 (stereo not drawn) | 65* | 105* | 3 | -20 | 16 | 22 | · | · | Mdm2-MdmX confirm=103*
O=C(NCCCN1CCOCC1)c1cc(-c2ccc(Br)cc2)on1 | -8 | -16 | 58* | -6 | 0 | -9 | 19 | 62*
Cc1cc(Br)cn2c(Cc3ccsc3)c(C3CCCCC3)nc12 | · | 0 | 11 | 5 | · | -29 | · | ·
CCc1ccc(N2C=C(C(=O)OC)C(c3ccc(OC)cc3)C(C#N)=C2N)cc1 (stereo not drawn) | · | · | 53* | · | · | · | 74* | 99*
COCC(=O)N1CCC(Oc2ccc(C(=O)NC3Cc4ccccc4C3)cc2)CC1 | 7 | 22 | 44* | 9 | 8 | 7 | 43* | 49
CN(CC(=O)Nc1ccccc1Cl)C(=O)c1ccccc1Sc1ccccc1C#N | 9 | 6 | 0 | -7 | 9 | -37 | · | ·
O=C(COC(=O)c1nc(Cl)c(Cl)c(Cl)c1Cl)NCc1ccccc1 | 50 | 92* | 70* | 3 | 12 | 31 | 18 | -19
O=[N+]([O-])c1c(NCCCO)cc(Sc2ccc(Cl)cc2)c2nonc12 | 92* | 98* | 96* | 24 | 30 | -4 | 52* | 106*
O=c1c2ccccc2nc(/C=C/c2ccc([N+](=O)[O-])o2)n1CCCO | 98* | 104* | 80* | -8 | -433 | -2 | 54* | 106*
Cc1cccc2sc(NNC(=O)c3ccc(S(=O)(=O)N4CC(C)CC(C)C4)cc3)nc12 (stereo not drawn) | 78* | 99* | 48* | -16 | 48* | 34 | -4 | 100* | Mdm2-MdmX confirm=90*
COc1ccc(C(=O)c2sc(Nc3ccccc3)c(C(=O)Nc3ccc(OC)c(OC)c3)c2N)cc1 | -7 | 4 | -78 | -12 | 8 | 10 | · | ·
N#Cc1ccccc1COc1ccc(/C=C/C(=O)O)cc1 | 55 | 10 | 87* | -6 | 2 | 3 | 89* | 56*
N=c1c2c(-c3ccccc3)c(-c3ccccc3)n(Cc3ccco3)c2ncn1CCCn1ccnc1 | 88* | 66* | 69* | -20 | 18 | 21 | 16 | 74*
CCn1c(Cl)c(C=O)s/c1=N\S(=O)(=O)c1ccccc1 | 98* | 105* | 95* | -85* | 115* | 88* | 99* | 105* | Mdm2-MdmX confirm=103*
c1ccc2c(c1)ccc1ccccc12 | -9 | 19 | -1 | 9 | -2 | -34 | · | ·
CCOC(=O)C1CCCN(C(=O)COc2ccc(C(C)(C)C)cc2)CC1 (stereo not drawn) | · | -18 | 47* | 5 | · | -9 | 58* | -27
Cc1cccc(NC(=O)CNC(=O)Cn2ncc(Cl)c(Cl)c2=O)c1C | 85* | 95* | 84* | -61* | 4 | 92* | · | · | Mdm2-MdmX confirm=103*
Cc1nn(-c2ccccc2)c(C)c1C(=O)OCC(=O)Nc1ccccc1Cl | · | -15 | 2 | 10 | · | -2 | · | ·
CCCCCCOC(=O)c1ccc(N)cc1 | -46 | -317 | -298 | 8 | -6 | -1 | · | ·
CCCCOCCCNC(=O)C[C@@H]1C[C@@]2(C(=O)OCC)CCCC=C2N(Cc2ccc(Cl)cc2Cl)C1=O | · | · | -13 | · | · | · | · | ·
CCOC1=C2[C@H](c3cccs3)N(S(=O)(=O)c3ccc(C)cc3)C[C@H]2n2c(=O)n(-c3ccccc3)c(=O)n2C1 | · | 11 | 18 | -20 | · | 17 | · | ·
CC(C)NC(=O)/C(C#N)=C/c1cccc(NC(=O)c2ccccc2Cl)c1 | 7 | 9 | 48* | -18 | 28 | 25 | 34 | 15
SMILES | TRPM1 prom inh | Peg3 promoter | HIF-2a block | KKLEB tox | Beta2AR agonist | CF NFkB block | HIF-2a inh conf | HIF-1a cs | others
O=C1NC(Cc2ccc(O)cc2)c2nc3cc(F)c(F)cc3c(=O)n2-c2cc3ccccc3cc21 (stereo not drawn) | · | 47 | -3 | 2 | · | -6 | · | ·
CCc1ccc(S(=O)(=O)ON2C(=O)c3ccccc3C2=O)cc1 | 11 | 51* | 46* | 10 | 7 | 3 | 51* | -4
O=C(NCc1ccccc1Cl)c1ccc2sc([C@@H]3O[C@H](CO)[C@H](O)[C@H](O)[C@H]3O)nc2c1 | · | -6 | 2 | 4 | · | 14 | · | ·
CC(=O)Nc1ccc(S(=O)(=O)N2CCN(c3cc4c(cc3[N+](=O)[O-])n(C)c(=O)n4C)CC2)cc1 | 2 | 7 | -14 | 11 | 5 | -28 | · | ·
O=C(O)/C=C/C(=O)Nc1ccc(Oc2ccccc2)cc1 | -14 | 6 | 12 | 2 | 3 | 4 | · | ·
CC(C)CNC(=S)N1CCC(C(=O)c2ccc(Cl)cc2)CC1 | · | 4 | 4 | -1 | · | 18 | · | ·
COc1ccc(/C=C/c2cc(-c3ccc(C)cc3)o[n+]2C)cc1 | 88* | 67* | 43* | -62* | 34 | 56* | 54* | 103* | Mdm2-MdmX confirm=102*
C=C1C(=O)C=C[C@]2(C)C[C@@H]3OC(=O)[C@](C)(O)[C@H]3C[C@@H]12 | · | 91* | 40* | 24 | 6 | 5 | 11 | 98*
C[C@@H]1CN([C@H](C)CO)C(=O)CCCn2cc(nn2)CO[C@H]1CN(C)S(=O)(=O)c1ccc2c(c1)OCCCO2 | · | 14 | 10 | 8 | · | -9 | · | ·
CC(=O)OCCNc1cc(Sc2nc3ccccc3[nH]2)c2nonc2c1[N+](=O)[O-] | 80* | 113* | 95* | -16 | 26 | 63* | 78* | 71*
C[C@H]1CN([C@@H](C)CO)S(=O)(=O)c2ccc(C#Cc3ccccn3)cc2O[C@@H]1CN(C)C(=O)C1CC1 | · | -17 | 5 | -4 | · | 6 | · | ·
